Drawing on PubChem BioAssay (NCATS), this text covers Potency and viability, % of control for 24 compounds.

Results filed as inconclusive are left out. Where a call stands in place of a potency, no number is given. A number with no mark means an inactive call. The source made the active and inactive calls. Calls follow the shape of the dose curve; as a rule, active = well fitted cell-killing curve with a large enough effect; inconclusive = small, poorly fitted or top-dose-only effect, or effect the other way; inactive = no such curve, though single readings can be large or run the other way.
Potency is read from the fitted curve at half-maximal effect.

This test can be described thus: Viability qHTS for spleen associated tyrosine kinase inhibitor (SYKi) drug resistant MV4-11 cells (AID 1963824). Also: nearly all actives have a fitted effect of over 35% in size. Particulars: SYKi-resistant MV4-11 viability, CellTiter-Glo, 72 h; series mostly up to 45 µM. In short, it runs like this: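 SYK-inhibitor-resistant MV4-11 AML cells were seeded at 500 per well onto compound and cultured 72 hours (37 °C, 5% CO2). CellTiter-Glo was then added, and after 10 min at room temperature, luminescence gave viability.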
For orientation: In qHTS, concentration-response curves come from the screen itself.
For the compound `C=C1C[C@]23C[C@H]1CC[C@H]2[C@@]12C=C[C@H](O)[C@@](C)(C(=O)O1)[C@H]2[C@@H]3C(=O)O`, the Potency result was “inactive”.
Regarding `C[C@@H]1O[C@@H](O[C@@H]2[C@@H](O)[C@@H](O[C@]3(CO)O[C@H](CO)[C@@H](O)[C@@H]3OC(=O)/C=C/c3ccc(O)cc3)O[C@H](CO)[C@H]2OC(=O)/C=C/c2ccc(O)cc2)[C@H](O)[C@H](O)[C@H]1O[C@@H]1O[C@@H](C)[C@H](O[C@@H]2OC[C@](O)(CO)[C@H]2O)[C@@H](O)[C@H]1O`, the viability, % of control is 102% [at 9.25 µM].
Turning to `COC(=O)C1=COC(OC2OC(CO)C(O)C(O)C2O)C2C(COC(=O)/C=C/c3ccc(O)cc3)C(O)C(O)C12` (centres undefined), the Potency entry was “inactive”.
Same read-out and setting: under `C/C=C(/C=C(C)/C=C/C=C/C=C(\C)C(=O)C12OC1C(O)(CCO)NC2=O)C(=O)OC` (centres undefined) stands 11.2 µM (active); under `CC[C@H]1OC(=O)[C@H](C)[C@@H](O[C@H]2C[C@@](C)(OC)[C@@H](O)[C@H](C)O2)[C@H](C)[C@@H](O[C@@H]2O[C@H](C)C[C@H](N(C)C)[C@H]2O)[C@](C)(O)C[C@@H](C)/C(=N/OCOCCOC)[C@H](C)[C@@H](O)[C@]1(C)O`, “inactive”; under `CC(=O)NC1CC(=O)C23C(=O)NC(Cc4c[nH]c5ccccc45)C2C(C)=C(C)C(O)C3/C=C/CC(C)/C=C(/C)C(O)C1O` (centres undefined), “inactive”.
Still for that read-out and setting: under `O=c1[nH]cnc2c([C@@H]3N[C@H](CO)[C@@H](O)[C@H]3O)c[nH]c12` stands “inactive”; under `COc1c(C)c(C(=O)c2ccc(N)c(C(=O)O)c2)n2ccccc12`, “inactive”.
Still for that read-out and setting: under `CC(CC(C)O[C@@H]1O[C@H](CO)[C@@H](O)[C@H](O)[C@H]1O)OC(=O)/C=C/c1ccc(O)cc1` (some centres undefined) stands “inactive”.
Consider `CC1(C)CC[C@]2(C(=O)O[C@@H]3O[C@H](CO)[C@@H](O)[C@H](O)[C@H]3O)CC[C@]3(C)C(=CCC4[C@@]5(C)CC[C@H](O[C@@H]6O[C@H](C(=O)O)[C@@H](O)[C@H](O)[C@H]6O)C(C)(C)C5CC[C@]43C)C2C1` (some centres undefined), for which the viability, % of control was 98% [at 9.25 µM].
For the compound `C[C@H](/C=C/[C@@]1(O)[C@H](C)CC(=O)CC1(C)C)O[C@@H]1O[C@H](CO[C@@H]2OC[C@@H](O)[C@H](O)[C@H]2O)[C@@H](O)[C@H](O)[C@H]1O`, the Potency result is “inactive”.
Still for that read-out and setting: under `N#Cc1cc(-c2n[nH]c(-c3ccncc3)n2)ccn1` stands “inactive”.
Still for that read-out and setting: under `CC[N+]1(C/C2=C/CCCCCC2)CCC(NC(=O)C2c3cc(Cl)ccc3Oc3ccc(Cl)cc32)CC1` (centres undefined) stands 3.66 µM (active).
Still for that read-out and setting: under `O=C(O)CCc1cc2ccoc2cc1O[C@@H]1O[C@H](CO[C@@H]2OC[C@](O)(CO)[C@H]2O)[C@@H](O)[C@H](O)[C@H]1O` stands “inactive”.
As to `N#Cc1ccc2ncnc(NCCc3ccccc3)c2c1`, the Potency is 4.11 µM (active).
Still for that read-out and setting: under `COc1c(C)c(OCC(O)C(C)(C)O)cc2c1COC2=O` (centres undefined) stands “inactive”; under `CC1=C2C(=O)C=C(CO[C@@H]3O[C@H](CO)[C@@H](O)[C@H](O)[C@H]3O)[C@@H]2[C@H]2OC(=O)[C@H](C)[C@@H]2CC1`, “inactive”; under `CC1(C)CC[C@]23CO[C@@]4(CCC5[C@@]6(C)CC[C@H](O[C@@H]7OC[C@H](O[C@@H]8O[C@H](CO)[C@@H](O)[C@H](O)[C@H]8O)[C@H](O)[C@H]7O[C@@H]7O[C@H](CO)[C@@H](O[C@@H]8O[C@H](CO)[C@@H](O)[C@H](O)[C@H]8O)[C@H](O)[C@H]7O)[C@@](C)(CO)C6CC[C@@]5(C)[C@]4(C)C[C@H]2OC2OCC(O)C(O)C2O)C3C1` (some centres undefined), 3.09 µM (active).
The same measure, in the same setting: under `CC1CCC2(C(=O)OC3OC(CO)C(O)C(O)C3O)CCC3(C(=O)O)C(=CCC4C5(C)CCC(OC6OC(C)C(O)C(O)C6O)C(C)(C)C5CCC43C)C2C1C` (centres undefined) stands “inactive”; under `C=C1C(=O)OC2/C=C(\CO)CC/C=C(\C=O)C(OC)C(OC(=O)C(C)CC)C12` (centres undefined), 2.52 µM (active); under `C=C(C(=O)O)[C@H]1C[C@]2(C)C(=O)CC[C@]23O[C@H]1C[C@@H]3C`, “inactive”.
The same measure, in the same setting: with `COC(=O)c1cc(OC)c(O[C@@H]2O[C@@H](C)[C@H](O)[C@@H](O)[C@H]2O)c(OC)c1` the entry was “inactive”; with `CC[C@@H]1C[C@]1(NC(=O)[C@@H]1C[C@@H]2CN1C(=O)[C@H](C(C)(C)C)NC(=O)OCC(C)(C)CCCCc1cccc3c1CN(C3)C(=O)O2)C(=O)NS(=O)(=O)C1CC1`, 18.4 µM (active); with `CC1(C)CC2C(C1)C(C)(O)C13CC1(COC3=O)C2O` (centres undefined), “inactive”.
